High-throughput results: PubChem, several laboratories
Only some compounds are listed: those with a hit (about 3.9% of all), similar ones and a draw of the others.
3CLpro inhibitor: SARS-CoV 3CLpro protease inhibitors, primary screen, biochemical, quenched FRET; Replicase polyprotein 1ab (Severe acute respiratory syndrome coronavirus), P0C6X7; recombinant SARS-CoV 3CLpro, quenched FRET peptide cleavage; inhibition, % at 6 µM; hit rate 0.14% among 290,000; AID 1706, 2009; in the data active = inhibition above about 12%
VHR inh abs: VHR1 phosphatase inhibitors, primary screen, biochemical, absorbance, uHTS. hit rate 0.52% among 290,000. recombinant VHR phosphatase, pNPP absorbance. Dual specificity protein phosphatase 3 (Homo sapiens), P51452. AID 1654, 2009. inhibition, % at 13.3 µM; in the data active = inhibition above about 50%
Target sequence (P51452 whole entry, looked up): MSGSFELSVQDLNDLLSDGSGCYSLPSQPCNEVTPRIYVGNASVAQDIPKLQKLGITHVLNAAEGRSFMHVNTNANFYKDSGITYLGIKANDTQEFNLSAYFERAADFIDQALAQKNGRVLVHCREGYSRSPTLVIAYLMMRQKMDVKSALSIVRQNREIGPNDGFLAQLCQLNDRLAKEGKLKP
BoNT F protease: BoNT/F light chain protease inhibitors, primary screen, biochemical, flow cytometry, MLPCN library | Multiplex microsphere protease cleavage assay | inhibition, % at 10 µM | hit rate 0.22% among 360,000 | Botulinum neurotoxin type F light chain protease (Clostridium botulinum); in the data active = inhibition above about 35%, passing the limit was not always enough; inconclusive = no clear call, values can overlap the other calls
Bead autofluor: flagged as autofluorescent in microsphere protease counterscreen; compound autofluorescence counterscreen, microsphere flow cytometry; hits give high values; AID 624483; fluorescence intensity (concentration not given with the values); hit rate 3.1% among 360,000; in the data active = fluorescence intensity above about 16000; inconclusive = no clear call, values can overlap the other calls
BoNT-A LC inh2: BoNT/A light chain protease inhibitors, primary screen, biochemical, flow cytometry, MLPCN library | hit rate 0.17% among 360,000 | inhibition, % at 10 µM | multiplex microsphere protease substrate cleavage
Anthrax LF inh2: Bacillus anthracis LF protease inhibitors, primary screen, biochemical, multiplex microsphere, MLPCN library; Lethal factor (Bacillus anthracis), P15917; multiplex microsphere protease cleavage assay; inhibition, % at 10 µM; hit rate 0.12% among 360,000; AID 588501, 2011
Of the large screens only hits and unclear results are named; the others gave an inactive call. Cut-off read from the data, not from the text of the source, unless noted: active = inhibition above about 30%; inconclusive = no clear call, values can overlap the other calls; inactive = below that.

CCCC(C)C1C(C#N)=C(N)Oc2cc(C)oc(=O)c21 (stereo not given)	none (no result: VHR inh abs, BoNT F protease, Bead autofluor, BoNT-A LC inh2, Anthrax LF inh2)
Nc1c(C(=O)N2CCCCC2)sc(=S)n1-c1ccccc1	Bead autofluor 21338
O=C(Cn1c(=O)oc2ccccc21)Nc1ccc(Cl)cc1	none
Cc1nn(-c2cc(C)c3ccccc3n2)c2c1CCC2	Bead autofluor 20384
Cc1ccc(C(=O)OCC(=O)Nc2cc(F)ccc2F)cc1NC(=O)c1ccco1	none
CN1/C(=C/c2cccc[n+]2CCO)Sc2ccccc21	none
O=C(CN1CCCc2ccccc21)NC(=O)NCc1ccccc1	none
CSc1ccccc1-n1nnnc1SCC(=O)NCc1cccs1	BoNT F protease inconclusive
COc1ccccc1Oc1ccc2c(c1)C(=O)N(c1ccc(O)cc1)C2=O	none
COc1ccc(CNC(=O)CN(Cc2ccco2)C(=O)CCC(=O)Nc2ccccn2)cc1	none
Cc1cc(NC(=O)CSc2nnc(-c3ccncc3)n2Cc2ccccc2)n(-c2ccccc2)n1	BoNT F protease inconclusive, BoNT-A LC inh2 inconclusive
Cc1ccc(NC(=O)c2cc(S(=O)(=O)c3ccccc3)ccc2Cl)cc1	none
CC1CN(S(=O)(=O)c2ccccc2)C(C)N1C(=O)N1CCOCC1 (stereo not given)	Bead autofluor inconclusive
CC(NC(=O)c1cccnc1)c1ccc2c(c1)OCO2 (stereo not given)	Bead autofluor 16408, BoNT-A LC inh2 inconclusive
CC(C)NC(=O)COc1ncnc2sccc12	Bead autofluor 18786
CCOCCc1nnc(NC(=O)C(CC)c2ccccc2)s1 (stereo not given)	Bead autofluor 16622
O=c1[nH]c(C2CCN(S(=O)(=O)c3ccc(S(=O)(=O)NC4CC4)cc3)CC2)nc2c1nnn2Cc1ccc(F)cc1	VHR inh abs 59
CCN(CC)c1ccc(/C=N/Nc2ccc(C)cc2)c(O)c1	none
CNC(=O)COC(=O)c1ccc(NS(=O)(=O)c2ccc3c(c2)OCCO3)cc1	BoNT F protease 43
Cc1nn(C(C)c2n[nH]c(=S)n2-c2ccc(F)cc2)c(C)c1[N+](=O)[O-] (stereo not given)	Bead autofluor 17161
Cn1c(N)c(C(=O)COC(=O)Cc2cccc(C(F)(F)F)c2)c(=O)n(C)c1=O	none (no result: 3CLpro inhibitor, VHR inh abs)
COC(=O)n1c(=O)oc2cc(S(=O)(=O)N3CCCCC3)ccc21	Bead autofluor 21823, BoNT-A LC inh2 inconclusive
CCCCSCCCNC(=O)CCCN1C(=O)c2ccccc2Sc2ncccc21	none
COc1ccccc1OCC(=O)Nc1ccc(Cl)cc1C(=O)c1ccccc1	Bead autofluor 23660
COC(=O)C1=COC(OC2OC(CO)C(O)C(O)C2O)C2C(C)CC(=O)C12 (stereo not given)	none (no result: 3CLpro inhibitor, VHR inh abs)
Cc1nnc(NC(=O)C2CCN(c3cnccn3)CC2)s1	Bead autofluor 22414
Cc1cccc2cc(/C=C3\N=C(c4ccccc4)OC3=O)c(N3CCOCC3)nc12	BoNT F protease 40.7, BoNT-A LC inh2 124.0, Anthrax LF inh2 65.1
COc1ccc(-n2c(SCC(=O)Nc3ccc(C(=O)O)cc3)nnc2-c2cccs2)cc1	none
CCNc1ccc(Br)cc(C(=O)/C=C/c2ccccc2Cl)c1=O	Bead autofluor 16998, BoNT-A LC inh2 51.8, Anthrax LF inh2 45.1 (no result: VHR inh abs)
Cc1ccc(C(=O)NC(C)c2ccc3c(c2)OCO3)s1 (stereo not given)	none
COc1ccc(C(=O)C[n+]2ccc3c(c2)nnn3-c2ccccc2)cc1	none
CCc1nc(C)ccc1OCC(=O)NCCCN(C)C	Bead autofluor 22619
COc1ccc(NC(=O)Nc2ccc3c(c2)CC(=O)N([C@H](C)CO)C[C@H](C)[C@H](CN(C)Cc2ccc(C(=O)O)cc2)O3)cc1	none (no result: 3CLpro inhibitor, VHR inh abs)
Cc1sc2nc(SCc3ccc(C(=O)O)cc3)n(Cc3ccco3)c(=O)c2c1C	none
CCC(=Nc1ccc(OC)cc1OC)c1c(O)n(C2CCCCC2)c(=O)[nH]c1=O	Bead autofluor 22084
COc1cc(C=O)ccc1Oc1nnnn1-c1ccc(C(N)=O)cc1	none
Cn1c(N/N=C2\CCCc3ccccc32)nc2c1c(=O)n(Cc1ccc(F)cc1)c(=O)n2C	VHR inh abs 60
CC1(C(=O)N(CC(=O)NC2CCCC2)Cc2ccc(Cl)cc2)CC(=O)N=C2C=CC=CN21 (stereo not given)	VHR inh abs 52
Cc1ccc2nc(SCC(=O)Nc3cc(C)on3)nc(=O)n2c1	none (no result: 3CLpro inhibitor, VHR inh abs)
COc1ccc(NC(=O)Nc2c(C)n(-c3ccccc3)c(=O)n2C)cc1OC	none
Cc1nc(CC(=O)c2ccc(O)cc2O)cs1	Bead autofluor 22193, BoNT-A LC inh2 inconclusive
Nc1nc(CN2CCN(c3ccccn3)CC2)nc(Nc2ccc(F)cc2)n1	Bead autofluor 16591
O=C(COC(=O)c1cccnc1)Nc1ccc2c(c1)OCO2	none
Cc1nn(CC(=O)NCc2ccc(OC(C)C)cc2)c(=O)c2cc(-c3ccccc3)nn12	none
Cc1nc2nc(Cc3ccccc3)nn2c(C)c1Cl	Bead autofluor 22300
N[C@@H](Cc1c[nH]c2ccccc12)c1nnc(SCc2ccccc2F)o1	Bead autofluor 22370
CCOC(=O)c1ccc(-c2ccc(/C=C(\C#N)C(=O)NCC3CCCO3)o2)cc1 (stereo not given)	Bead autofluor 22009
Cc1ccc(CN(C(=O)c2cccs2)C2CCS(=O)(=O)C2)cc1 (stereo not given)	none
CC1(C(=O)NS(=O)(=O)c2ccc3ccccc3c2)CCN1C(=O)Cc1ccc(Cl)cc1Cl (stereo not given)	none (no result: 3CLpro inhibitor, VHR inh abs)
O=C1CN(C(=O)CNCc2ccccc2)c2ccccc2N1	VHR inh abs 52.4
O=C(NCc1cccs1)C1CCN(S(=O)(=O)c2ccccc2F)CC1	none
CC(C)CCN1C(=O)c2ccc(-c3nc4ccccc4c(=O)o3)cc2C1=O	VHR inh abs 50.3
O=C(Cc1ccccc1[N+](=O)[O-])NNC(=O)Nc1ccc2c(c1)OCO2	VHR inh abs 50.2
Cc1cc(C)n(CCO)c(=O)n1	Bead autofluor 20285, BoNT-A LC inh2 inconclusive
N#Cc1cccc(NC(=O)c2cc(C3CCCCN3C(=O)c3ccc4c(c3)CCO4)on2)c1 (stereo not given)	none (no result: 3CLpro inhibitor, VHR inh abs)
O=C(c1ccccc1F)N(Cc1cccnc1)Cc1cc2cc3c(cc2[nH]c1=O)OCCO3	none
COC(=O)COc1cccc(NC(=O)c2cccc(C)c2)c1	none
Cc1ccc(S(=O)(=O)CCC(=O)OCC(=O)NC(=O)c2ccccc2)cc1	Bead autofluor 40297 (no result: 3CLpro inhibitor, VHR inh abs)
C/C(=N\NC(=O)CSc1nc(C)[nH]c1[N+](=O)[O-])c1ccc(F)cc1	none
COc1ccc(/C(C)=N/NC(=O)CNC(=O)Cc2ccccc2)c(OC)c1	BoNT F protease 38
O=[N+]([O-])c1ccccc1/C=N/Nc1nc(N2CCCC2)nc(N2CCCC2)n1	none
Cc1ccc(S(=O)(=O)Nc2ccccc2C(=O)N2CCCCCC2)cc1	none
CCOC(=O)c1c(S(=O)(=O)Nc2ccc(C)cn2)c(C)n(C)c1C	VHR inh abs 51.2
